From PubChem BioAssay
Only some compounds are listed: those with a hit (about 0.63% of all), similar ones and a draw of the others.
TSHR antagonist – human thyrotropin receptor antagonism; TSHR-expressing cells, TSH-stimulated cAMP HTRF, 2 h; stronger effect = lower value; activity change, negative = inhibition, % at 11.5 µM; hit rate 0.2% among 330,000; P16473;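 active means activity change below a set negative limit, meaning inhibition stronger than a set level, cut at about -70% in these data; inconclusive means activity change between two set negative limits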; further: on the % scale 0 is the no-effect control and ±100 the full control effect
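TSHR-expressing cells were treated with compounds, then stimulated with TSH at EC80 (4nM final) for 2 hours at 37 deg C. Cellular cAMP was measured by HTRF competition between lysate cAMP and cAMP-d2 for a cryptate-labelled anti-cAMP antibody.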
gsp antagonist – antagonizes gsp, the McCune-Albright syndrome mutation; gsp-mutant cells, cAMP HTRF, 30 min; Potency, µM (series often up to 76.9 µM), without a hit: at the highest dose activity change, negative = inhibition, usual class: inhibitors; hit rate 0.4% among 340,000; calls by dose curve; cell line not stated here;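 further: intracellular cAMP measured with PDE inhibitor Ro 20-1724 present during compound exposure; potency means the concentration at half of the fitted maximal effect; on the % scale 0 is the no-effect control and ±100 the full control effect; nearly all actives have a fitted effect of over 65% in size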
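HTRF cAMP read-out (cAMP-d2 plus anti-cAMP antibody-K in lysis buffer, 30 min RT). Before lysis, cells are exposed to compounds with […] for 30 min at 37C in DPBS containing Ca/Mg, BSA and Tween 20.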
Pin1 inh – human Pin1 inhibition. Q13526. Pin1 FP peptide displacement, HiFluor488, 10 min. Potency, µM (titrated, usually from 115 µM), for the others: top-dose activity, negative = inhibition, hits mostly inhibitors. hit rate 0.009% among 390,000. AID 504891; active means well fitted inhibition curve with a large enough effect in the polarisation, with a control signal flat, not every such curve was filed as active; inconclusive means small, poorly fitted or top-dose-only effect, or effect the other way, or a change in a side signal; inactive means no such curve, though single readings can be large or run the other way; the % refers to the polarisation; further: potency means the concentration at half of the fitted maximal effect; on the % scale 0 is the no-effect control and ±100 the full control effect
Target sequence (Q13526 whole entry, looked up): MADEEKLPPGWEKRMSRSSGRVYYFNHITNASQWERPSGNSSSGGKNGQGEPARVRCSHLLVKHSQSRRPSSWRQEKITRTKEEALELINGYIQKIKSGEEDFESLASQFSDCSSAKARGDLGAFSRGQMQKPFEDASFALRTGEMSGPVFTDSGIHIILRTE
gsp ag – activates gsp, the McCune-Albright syndrome mutation; Potency, µM (series often up to 76.9 µM), inactives show at the highest dose activation (cAMP increase), usual class: activators; gsp mutant cells, cAMP HTRF, 30 min; hit rate 0.13% among 340,000; active means well fitted activation curve with a large enough effect; inconclusive means small, poorly fitted or top-dose-only effect, or another doubt; inactive means no such curve, though single readings can be large or run the other way; cell line not stated here;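 further: phosphodiesterase inhibitor Ro 20-1724 added with compounds to block cAMP breakdown; potency means the concentration at half of the fitted maximal effect; nearly all actives have a fitted effect of over 60% in size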
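Cells in DMEM/10% FBS with G418 were pretreated with compounds in DMSO plus […] (300 uM stock) for 30 min at 37C. cAMP was measured by HTRF (cAMP-d2 plus anti-cAMP antibody-K) after 30 min at room temperature.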
TCR act – T cell receptor activation | primary human leukocytes, anti-CD3, IL-2 HTRF, 48 h | AID 504894 | 330,000 tested, under 10 active | Potency, µM (top dose mostly 9.22 µM), for the others: at the top dose activation of IL-2 secretion, actives largely listed as activators; active means well fitted activation curve with a large enough effect; inconclusive means small, poorly fitted or top-dose-only effect, or another doubt; inactive means no such curve, though single readings can be large or run the other way; further: % of control where 0% means no effect
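Readout: HTRF IL-2, Eu-cryptate/d2 antibody pair, 320nm excitation, 665nm emission. Stimulus: a-CD3 beads, no co-stimulation. Cells: primary human leukocytes. Exposure: 48 hr with compound.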
Numbers without * were called inactive; ? = inconclusive; . = no result given; [ ] = another dose, or the depositor's remark.

SMILES	TSHR antagonist	gsp antagonist	Pin1 inh	gsp ag	TCR act
COc1cc(CCC(=O)Nc2ccc(Br)c(C(F)(F)F)c2)cc(OC)c1OC	-8	28µM*	6%	0%[15.4 µM]	-6%[46.1 µM]
COc1cc(/C=C2/SC(=O)NC2=O)ccc1OCc1ccccc1	-37	32µM*	7%	-41%	7%
O=C(N/N=C/c1ccc(-c2cccc([N+](=O)[O-])c2)o1)c1ccccc1O	-13	50µM*	-3%	-23%	-1%
CCOc1ccccc1N(CC(=O)N1CCC(C)CC1)S(=O)(=O)c1ccc(C)cc1	18	-33%	-8%	2%	11%
CCCn1c(N)c(C(=O)COC(=O)COc2ccc(Cl)c(C)c2)c(=O)n(C)c1=O	-17	3%	-3%	-2%[15.4 µM]	-4%
O=C(NC1CCN(Cc2ccccc2)CC1)c1ccccc1OCc1ccccc1	-7	-7%	-3%	-23%	-8%
COc1ccc(OC)c(CNS(=O)(=O)c2cc(CN3C(=O)c4cccnc4C3=O)ccc2OC)c1	4	8%	-4%	?	4%
Cc1cc(C)c(C#N)c(SCc2ccc(C(=O)O)cc2)n1	4	40µM*	6%	-3%	-6%
Cc1ccccc1C(=O)Nc1scc(-c2ccc(Br)cc2)c1C(=O)O	.	40µM*	-4%	6%[15.4 µM]	0%
Cc1ccc(Nc2nc(N/N=C/c3c[nH]c4ccccc34)nc(N3CCOCC3)n2)cc1	6	40µM*	0%	1%[15.4 µM]	-2%[46.1 µM]
CCOC(=O)COc1cc(OCC(=O)OCC)c2c3c(c(=O)oc2c1)CCCC3	0	?	9%	11µM*	-1%
CC[n+]1c(/C=C/N(C)c2ccccc2)n(-c2ccccc2)c2ccc(-c3nc4ccccc4s3)cc21	-98*	?	65%	2%[15.4 µM]	-1%
Cc1ccc(C)c(N2CCN(C(=O)C3CCN(S(=O)(=O)c4cccc5nsnc45)CC3)CC2)c1	-3	22µM*	18%	22%	5%
Cc1c(NC(=O)Nc2c(Cl)cccc2Cl)c(=O)n(-c2ccccc2)n1C	19	4%	5%	?	7%
Cc1nc(N2CCN(C(=O)c3ccco3)CC2)c2c3c(sc2n1)CCCC3	-16	-13%	6%	10%	2%[46.1 µM]
O=C(NC1C2CC3CC(C2)CC1C3)c1ccc2c(c1)OCO2 (centres undefined)	-126*	-9%	-6%	10%[15.4 µM]	-9%
COc1ccc(CN(CCC(c2ccc(F)cc2)C2CCOC(C)(C)C2)C(=O)c2ccco2)cc1 (centres undefined)	-19	22µM*	7%	2%[15.4 µM]	1%
CCOc1ccc(C2C(C#N)=C(N)SC(N)=C2C#N)cc1OCC	7	17%	?	?	.
Cc1cc(N2CCN(S(=O)(=O)c3ccc(Cl)c(Cl)c3)CC2)c2ccccc2n1	-8	-21%	6%	2%	-4%
CC(C)CSC1=NSC2=NC(=O)/C(=C\c3coc4ccccc4c3=O)C(=N)N12	-25	?	?	10%	1%
COCCCn1c(=O)c2sccc2n(Cc2cccc(F)c2)c1=O	50	0%	-1%	17%[15.4 µM]	.
CCCNC(=O)c1ccc(N2CCC3(CC2)CC(c2ccccc2)=NO3)c(NC(=O)c2cccc(C)c2)c1	6	-16%	8%	-22%	0%
O=[N+]([O-])c1c(Nc2cccc(O)c2)cc(Cl)c2nonc12	-98*	35µM*	6%	1%	-26%
S=c1[nH]c2ccccc2n2cccc12	4	16%	-2%	22µM*	-5%
COc1ccc(C(=O)NCC(=O)N=Nc2c(O)n(C)c3ccccc23)cc1OC	-4	-2%	?	-5%	-2%
SMILES	TSHR antagonist	gsp antagonist	Pin1 inh	gsp ag	TCR act
COC(=O)c1ccc2c(C)c(C3(O)CCCCC3)[nH]c2c1	-6	2%	-4%	.	3%
Cc1c(C(=O)N2CCOCC2)sc(NC(=O)c2ccc([N+](=O)[O-])cc2)c1C#N	-8	35µM*	-3%	19%[15.4 µM]	2%
Cc1ccc(CCNC(=O)CN2C(=O)COc3ccc(S(=O)(=O)N4CCC(C)CC4)cc32)cc1	-136*	-3%	1%	-2%	-3%
O=C(CSc1ncnc2ccccc12)Nc1cc(S(=O)(=O)N2CCCCC2)ccc1Cl	28	25%	?	3.2µM*	-3%[46.1 µM]
CCc1c(-c2ccccc2)nc2sc3c(c2c1N)CCCC3	-33	35µM*	3%	6%[15.4 µM]	-2%
O=[N+]([O-])c1ccc(S(=O)(=O)c2ccccc2)nc1	-98*	-4%	0%	2%	-5%
O=C(CCCN1C(=O)/C(=C/c2cccs2)SC1=S)Nc1cccc(O)c1	-10	45µM*	24%	-14%	-7%
CN1CCN(C(=O)CCC(=O)O)CC1	8	11%	-4%	?	-4%
O=C(CNS(=O)(=O)c1ccccc1)NCC(=O)OCc1ccc(Cl)cc1	1	0%	-5%	7.9µM*	-4%
CCN(CC)S(=O)(=O)c1ccc(Cl)c(NC(=O)CSc2cccc[n+]2[O-])c1	11	12%	1%	8.9µM*	1%
COc1cc(C(=O)OCC(=O)NCCN2C(=O)CSC2=O)ccc1OCc1c(C)noc1C	-6	-3%	-4%	13%	-1%
Cc1ccccc1NC(=O)OCCN1CCN(Cc2ccccc2)CCC1=O	0	0%	-1%	16%	13%
Cc1cc(C)c(C)c(S(=O)(=O)Nc2cccc(-n3cnnn3)c2)c1C	-9	-15%	-1%	-22%	-8%
CC[C@@H](C(=O)[C@@H](C)[C@@H](O)[C@H](C)[C@@H]1O[C@@H]([C@@H](CC)C(=O)O)CC[C@@H]1C)[C@H]1O[C@]2(C=C[C@@H](O)[C@]3(CC[C@@](C)([C@H]4CC[C@](O)(CC)[C@H](C)O4)O3)O2)[C@H](C)C[C@@H]1C	.	-22%	3%	.	1%
Cc1c(Nc2cc(Cl)c3nonc3c2[N+](=O)[O-])c(=O)n(-c2ccccc2)n1C	-85*	-52%	3%	-2%[15.4 µM]	-12%
CCOCC(O)CNC(=O)c1ccc2nc(Cc3ccc(OC)c(OC)c3)oc2c1 (centres undefined)	5	12%	0%	-10%	-12%
O=C(NC1CCCCC1)C(c1ccccc1)N(C(=O)c1csnn1)C1CC1 (centres undefined)	-6	5%	7%	?	4%
CN1C(=O)/C(=C/c2ccccc2Cl)Sc2ccc(C(=O)N3CCCC3)cc21	-17	32µM*	3%	1%	-3%
CN(C1(C)CCS(=O)(=O)C1)S(=O)(=O)c1cccc([N+](=O)[O-])c1 (centres undefined)	-4	2%	3%	9%[15.4 µM]	2%
O=C(NNC(=S)NC1CCCCC1)c1sc2ccccc2c1Cl	-31	?	-6%	22%	1%[46.1 µM]
COc1ccc(-c2nc(NC(=O)c3ccc(OCC(=O)N4CCOCC4)c(OC)c3)sc2C)cc1	-1	35µM*	4%	-16%	5%[46.1 µM]
COc1cccc(C2C(C(=O)c3cc4cccc(OC)c4o3)=C(O)C(=O)N2c2cc(C)on2)c1OC (centres undefined)	1	-2%[15.4 µM]	?	?	5%
COc1ccc(/C=C2\Sc3ccc(C(=O)N4CCCC4)cc3N(C)C2=O)cc1OC	8	0%	0%	?	-2%
CC1CCc2c(sc3nc(SCC(=O)O)n(-c4ccccc4)c(=O)c23)C1 (centres undefined)	-11	-50%	-2%	18%	5%
CCC(C(=O)NCCc1ccc(C)cc1)n1nc(C)c2c(C)n(-c3ccccc3)nc2c1=O (centres undefined)	19	50µM*	-11%	?	-3%
